From the supplement of paper PMC4166925
± gives the standard deviation of the averaged measurements. In all, about 33,000 sequences were measured (“E-score (dimensionless, -0.5 to 0.5)”: median about -0.046, highest 2% from about 0.36 on). The entries come from a sample that favours the highest values as a whole.

Each sequence was assayed on T1, SpTbr T-box DNA-binding domain (GST fusion) (assay: PBM E-score of 8-mer (E-score (dimensionless, -0.5 to 0.5)); Tbr is Tbrain of the sea star Patiria miniata (Pm) or the sea urchin Strongylocentrotus purpuratus (Sp); higher = stronger binding preference). Conditions: the construct has about 5 more residues each side.
T1 sequence: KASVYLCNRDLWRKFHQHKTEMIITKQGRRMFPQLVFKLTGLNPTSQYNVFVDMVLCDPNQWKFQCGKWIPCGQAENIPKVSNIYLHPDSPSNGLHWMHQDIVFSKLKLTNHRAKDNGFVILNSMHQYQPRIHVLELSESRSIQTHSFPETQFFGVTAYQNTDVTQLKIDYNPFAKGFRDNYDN
Description: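 Universal protein-binding microarray (Agilent AMADID 016060, 60-bp probes with a 35-bp variable region) incubated with 200 nM GST-fused Strongylocentrotus purpuratus Tbr T-box DNA-binding domain (residues 362-554) in PBS pH 7.5. Scored for every ungapped 8-mer (given with its reverse complement) as E-score (range -0.5 to 0.5; >0.45 counts as bound) and Z-score of median probe intensity. Two replicate arrays (datasets 1 and 2).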
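Note: protein at 200 nM in PBS on universal double-stranded arrays.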

Point of comparison: CTTCACGC, “PBM E-score of 8-mer” value 0.409 ± 0.01. Against it:
- GAGCGCTA — lower, 0.205 ± 0.021
- AAAAGGTA — lower, -0.207 ± 0.011
- CACCTATG — within error, 0.427 ± 0.011
- AACCTATG — lower, -0.15 ± 0.014
- CACCTATC — lower, 0.358 ± 0.012
- AACCTATA — lower, -0.123 ± 0.024
- TACCTATA — lower, -0.192 ± 0.0052
- CACCTATA — within error, 0.392 ± 0.015
- CGCTAATA — lower, 0.135 ± 0.092
- CGCCGGCG — lower, 0.1618 ± 0.00064
- ATCGTACC — lower, -0.157 ± 0.03
- GAACAGTA — lower, 0.00048 ± 0.058
- CACCGCCG — lower, 0.151 ± 0.1
- CTCTCACC — within error, 0.38 ± 0.021
- ACCTCACC — lower, 0.224 ± 0.017
- ATCTCAAC — lower, 0.00654 ± 0.026
- CTCTCACA — lower, 0.3477 ± 0.0025
- GTCTCACA — lower, 0.382 ± 0.0069
- GCCTCACA — lower, 0.292 ± 0.0099
- ATCTCACC — within error, 0.422 ± 0.0058
- GTCTCTCA — lower, 0.0648 ± 0.045
- CTGTCACA — lower, 0.358 ± 0.01
- ATGTCACC — lower, 0.323 ± 0.0098
- CTGTCACC — within error, 0.396 ± 0.0078
- CGCTCACC — lower, 0.0959 ± 0.018
- ATATGAAT — lower, -0.00217 ± 0.023
- ACACCAAA — lower, 0.315 ± 0.013
- AAGAATGT — lower, -0.0437 ± 0.045
- TACCGGAA — lower, -0.116 ± 0.02
- AAGGAGAG — lower, -0.168 ± 0.0067
- CACCGATC — lower, 0.154 ± 0.014
- TATATGCA — lower, -0.113 ± 0.014
- AATGCGTG — lower, 0.253 ± 0.028
- CAGGTCAA — lower, -0.18 ± 0.073
- ACGGACAT — lower, -0.0905 ± 0.036
- AACTTAAT — lower, -0.0641 ± 0.021
- GTGCCCCA — lower, -0.0876 ± 0.0044
- AGCACCCC — lower, 0.27 ± 0.036
- ATCTCACA — lower, 0.372 ± 0.0029
- ACCTCACA — within error, 0.41113 ± 4.2e-05
- TCCTCACA — lower, 0.3492 ± 0.0024
- ATCTCTCA — lower, 0.171 ± 0.012
- ATCTCACG — lower, 0.29 ± 0.012
- ACCTCACG — lower, 0.239 ± 0.005
- TCCTATCA — lower, -0.0124 ± 0.0011
- GGTGGCAA — within error, 0.4 ± 0.011
- GGTGGCAC — lower, 0.3544 ± 0.0029
- AGTGGCAA — lower, 0.305 ± 0.0085
- AGTTTGAC — lower, 0.143 ± 0.018
- ATGTGTTA — higher, 0.444 ± 0.015
- GTGTGTTA — lower, 0.318 ± 0.021
- ATGTGTTC — lower, 0.111 ± 0.064
- ATGTGTTG — lower, 0.381 ± 0.014
- ATATGTTG — lower, -0.00329 ± 0.071
- CTGTGTTA — lower, 0.195 ± 0.079
- CCTTTTAG — lower, 0.0506 ± 0.044
- CTTACACA — lower, 0.276 ± 0.035
- CTTACACC — within error, 0.392 ± 0.025
- CGAACACC — lower, 0.321 ± 0.011
- CTAACACC — higher, 0.464 ± 0.005
- CTAACACA — lower, 0.354 ± 0.0043
- ATAACACG — lower, 0.303 ± 0.033
- ATTACACC — within error, 0.358 ± 0.057
- ATAACACA — lower, 0.35 ± 0.028
- ATAACACC — higher, 0.457 ± 0.0069
- CTTCTAAC — lower, 0.16 ± 0.038
- CATATCGA — lower, -0.154 ± 0.056
- CCGCAAAG — lower, -0.233 ± 0.015
- CGAGATCG — lower, 0.175 ± 0.058
- AAACTGAG — lower, -0.1 ± 0.018
- CACCAAGC — lower, 0.129 ± 0.017
- CCCAACAC — lower, 0.343 ± 0.013
- GAACTTAC — lower, -0.0233 ± 0.034
- CCAAGTAA — lower, -0.21 ± 0.095
- AGCGAACC — lower, 0.0666 ± 0.08
- AGCGAAAG — lower, -0.123 ± 0.022
- CGCGAAGC — lower, 0.324 ± 0.033
- CGCGAAAC — lower, 0.344 ± 0.0048
- CGCGAAGA — lower, 0.371 ± 0.01
- CGCGAACG — within error, 0.422 ± 0.013
- CGCGAAAG — within error, 0.387 ± 0.015
- AGCGAAGA — lower, 0.106 ± 0.019
- CGCGAACC — lower, 0.375 ± 0.013
- GGCGAACC — lower, -0.141 ± 0.05
- AGCGAACG — lower, 0.0538 ± 0.025
- CGCGAACA — lower, 0.36 ± 0.019
- CAAATGAG — lower, -0.158 ± 0.037
- GACCAGTC — lower, -0.333 ± 0.075
- AGTCCATA — lower, -0.295 ± 0.063
- CACAGCGC — lower, 0.0949 ± 0.014
- TGCCCACA — lower, 0.0199 ± 0.1
- CGTTTGGA — lower, -0.0006 ± 0.068
- CCGTTCAC — lower, 0.367 ± 0.029
- CCGTTCAG — lower, -0.113 ± 0.032
- ACGTTCAA — lower, -0.145 ± 0.032
- ACGTTCAG — lower, -0.122 ± 0.029
- ACGTTCAC — lower, 0.369 ± 0.0053
- GCGTTCAC — lower, 0.239 ± 0.011
- CGGAGACA — lower, -0.0395 ± 0.021
- ACAGAGAC — lower, -0.0676 ± 0.02
- CAACCCTG — lower, 0.014 ± 0.024
- CGCCTTGA — lower, 0.159 ± 0.083
- AGCCACAA — lower, 0.0237 ± 0.048
- GACACCGC — lower, 0.244 ± 0.061
- GACACGTA — lower, 0.29 ± 0.0077
- GACACCTC — higher, 0.479 ± 0.009
- GACACCTA — higher, 0.4778 ± 0.0018
- GAGACCTC — lower, -0.305 ± 0.013
- GACACCGA — lower, 0.293 ± 0.0048
- ACCAGTAG — lower, -0.2 ± 0.063
- AATGGACC — lower, -0.2776 ± 0.0022
- GGATGGAC — lower, -0.203 ± 0.0084
- GGTCAGAC — lower, -0.274 ± 0.051
- CCTCACGC — lower, 0.322 ± 0.036
- ATTCACGA — lower, 0.288 ± 0.047
- CTTCACGA — lower, 0.167 ± 0.043
- AGTCACGC — lower, 0.3794 ± 0.0033
- AGTCACGG — lower, -0.193 ± 0.0098
- ATTCACGC — within error, 0.424 ± 0.0061
- AGTCACGA — lower, 0.152 ± 0.0034
- ATTCACGG — lower, 0.259 ± 0.00064
- CACTGGCG — lower, 0.162 ± 0.084
- ACCCATTC — lower, -0.15 ± 0.062
- TGGGGTAA — lower, -0.1604 ± 0.001
- AATTCGCA — lower, 0.321 ± 0.023
- ATTTCGCC — lower, -0.0532 ± 0.044
- ATTTCGCA — lower, 0.335 ± 0.025
- CATTCGCC — lower, -0.147 ± 0.039
- CATTCGCA — lower, 0.384 ± 0.0068
- AATTCGCG — lower, 0.279 ± 0.02
- CATTCGCG — lower, 0.389 ± 0.0059
- ATTTCGCG — within error, 0.389 ± 0.016
- GATTCGCA — lower, 0.327 ± 0.014
- TATTCGAA — lower, -0.0307 ± 0.088
- CATTCGTA — lower, -0.0369 ± 0.038
- TATTCGCA — lower, 0.369 ± 0.0054
- AGTCAAAA — lower, -0.181 ± 0.0086
- AGATTAGC — lower, 0.0489 ± 0.043
- ACATGGGG — lower, -0.06449 ± 0.00059
- GTCATCTA — lower, -0.0343 ± 0.015
- GACCACTC — lower, 0.0231 ± 0.029
- AAAGGCTC — lower, -0.214 ± 0.06
- GGCAAAAA — lower, 0.0671 ± 0.028
- AACCACGT — lower, -0.161 ± 0.017
- GTGGCAAA — lower, 0.309 ± 0.024
- ACGTGGGA — lower, 0.203 ± 0.026
- CCGATAGG — lower, 0.00486 ± 0.048
- GTTTCGCA — lower, 0.36 ± 0.02
- CTTTCGCC — lower, -0.043 ± 0.078
- CTTTCGCA — within error, 0.421 ± 0.015
- CGTATCTC — lower, -0.174 ± 0.0059
- AGCACCGA — lower, -0.094 ± 0.013
- AGCACCTG — within error, 0.398 ± 0.0042
- ACCACCTC — lower, 0.343 ± 0.046
- ATCACCTG — lower, 0.304 ± 0.022
- AGCACCTC — within error, 0.4014 ± 0.004
- GCCACCTA — lower, 0.285 ± 0.036
- AGCACCTA — the same, 0.409 ± 0.0069
- GGCACCGA — lower, -0.122 ± 0.1
- ACCACCTA — lower, 0.109 ± 0.065
- AGCACCGC — lower, -0.0167 ± 0.064
- AGCACCGG — lower, -0.0409 ± 0.027
- GGCACCTA — lower, 0.382 ± 0.015
- ACGAAGCC — lower, -0.00822 ± 0.065
- ACTGGCCA — lower, 0.0049 ± 0.016
- ATAGGCTC — lower, -0.167 ± 0.02
- ACGCTACG — lower, 0.102 ± 0.023
- ACCAACGA — lower, 0.102 ± 0.0046
- CTCGGCCC — lower, -0.0368 ± 0.041
- ACTTTTGA — lower, -0.0941 ± 0.084
- AGTTTCAT — lower, -0.233 ± 0.01
